According to PubChem BioAssay AID720553 (National Center for Advancing Translational Sciences (NCATS), 2013):
In all, about 340,000 compounds went through this assay and about 3,300 (0.97%) were called active.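 Rule for the calls: active = maximum activity change below -70%; inconclusive = maximum activity change from -70% to -50%; inactive = maximum activity change above -50%.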 The entries come from a sample that favours actives as a whole.
% is set by controls: 0 for no effect and ±100 for the full control effect.

What follows are molecules tested on Potassium voltage-gated channel subfamily H member 2, brain isoform KCNH2 3.1 (human) (assay: qHTS for Inhibitors of KCHN2 3.1: Mutant qHTS). Conditions: U2OS KCNH2 3.1, thallium flux FluxOr; active compounds read low.
In short: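 Channel expression came from 3.1 mutant virus (1.77 x 10^8 /mL) applied to suspended U2OS cells for 4 h. Flux was tracked with FluxOr dye plus Red40 quencher, and kinetic rate constants normalized to controls.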
With `COCCCN1C(=O)C(CC(=O)NCc2cccs2)CC(C(=O)N2CCOCC2)=C1C` (configuration not stated) the activity change was 3.81% (inactive).
In the case of `CC(C)N=C1CCCC1C(=S)SSC(=S)C1CCCC1=NC(C)C` (configuration not stated), the activity change was 8.25% (inactive).
In the case of `Cc1ccc(NC(=O)c2ccn(C(=O)Nc3ccccc3)n2)c(C)c1`, the activity change was 11.1% (inactive).
In the case of `COc1cc(-c2noc(C3CCCN(S(=O)(=O)c4cccc(Cl)c4)C3)n2)cc(OC)c1OC` (configuration not stated), the activity change was -93.6% (active).
`COc1ccc([C@H]2N[C@]3(CCCN(CC4CCCCC4)C3=O)[C@H]3C(=O)N(C)C(=O)[C@@H]23)cc1` was tested, and the activity change was 4.21% (inactive).
In the case of `COc1ccc(CN2CN(C(C)C)CSC2=S)cc1`, the activity change was -82.5% (active).
`Cc1ccc(NC(=O)CSc2nnc(-c3cnccn3)n2Cc2ccco2)cc1C` was tested, and the activity change was 3.68% (inactive).
In the case of `CCn1c(CSCc2c(Cl)cccc2Cl)n[nH]c1=S`, the activity change was -10.5% (inactive).
`Cc1nc(N2CCOCC2)c2c(C)c(C(=O)Nc3ccc(C(F)(F)F)cc3)sc2n1` was tested, and the activity change was -41.2% (inactive).
With `C[C@H](CO)N1C[C@H](C)[C@@H](CN(C)S(=O)(=O)c2ccc(Oc3ccccc3)cc2)OCc2cn(nn2)CCCC1=O` the activity change was 2.39% (inactive).
`CC(OC(=O)c1cccnc1Cl)C(=O)NC1CCCCC1` (configuration not stated) was tested, and the activity change was 22.3% (inactive).
In the case of `Cn1c(SCC(=O)Nc2cccc(NC(=O)c3cccs3)c2)nnc1-c1ccncc1`, the activity change was -4.66% (inactive).
For `COc1ccc(-c2c(C#N)cnc(C)c2C)c(O)c1OC`, the activity change was 1.89% (inactive).
For `C#CCN(C[C@H]1[C@H](OC(=O)NC2CCCC2)[C@H](OC(=O)NC2CCCC2)C[C@H]2C(=O)N(c3ccccc3)C(=O)[C@@H]12)S(=O)(=O)c1ccc(C)cc1`, the activity change was -1.45% (inactive).
For `O[C@H]1CN(Cc2cccs2)[C@@H](c2ccc(Cl)cc2)C[C@@H]1n1cc(C2CC2)nn1`, the activity change was 1.17% (inactive).
In the case of `Cc1cc(N/N=C/c2ccccc2F)c2ccccc2n1`, the activity change was -142% (active).
`CSc1ncc(C(=O)Nc2ccc(C)cc2C)c(C)n1` was tested, and the activity change was -183% (active).
For `CCOC(=O)CC1C(=O)NCCN1C(=O)COc1ccc(Br)cc1C` (configuration not stated), the activity change was 3.78% (inactive).
For `O=C(O)C1=C(C(=O)O)C2CCC1C2`, the activity change was 1.57% (inactive).
For `O=C(c1ccc(Cl)c([N+](=O)[O-])c1)N1CCN(c2ccccc2)CC1`, the activity change was 9.67% (inactive).
In the case of `Cc1ccn(CC(=O)NC2CCCN(Cc3ccccc3F)C2)n1` (configuration not stated), the activity change was 7.86% (inactive).
In the case of `c1ccc(CNCc2ccc(CNCc3ccccc3)cc2)cc1`, the activity change was 1.02% (inactive).
For `Cc1nc(N2CCC(C)CC2)c2c(C)c(C(=O)Nc3cc(F)ccc3C)sc2n1`, the activity change was -5.3% (inactive).
`Cc1ccc(OCc2n[nH]c(=S)n2-c2ccccc2)cc1` was tested, and the activity change was -4.15% (inactive).
For `COc1cc(CN2CCC(n3nccc3NC(=O)CCCc3ccccc3)CC2)ccc1O`, the activity change was -32.8% (inactive).
With `O=S(=O)(c1cccs1)N1CCc2ccccc2C1` the activity change was 6.27% (inactive).
`C[C@H]1CN([C@@H](C)CO)C(=O)c2cc(-c3ccccc3F)cnc2O[C@H]1CN(C)C(=O)C1CCOCC1` was tested, and the activity change was -1.4% (inactive).
With `CCOC(=O)c1c(S(=O)(=O)Nc2cccc(Cl)c2)c(C)n(C)c1C` the activity change was -89.7% (active).
With `Cc1noc(/C=C/c2ccco2)c1S(=O)(=O)N1CCC(C(=O)N2CCc3ccccc32)CC1` the activity change was -11.8% (inactive).
With `COc1ccccc1C(=O)NCc1nnc(SC(C)C(=O)Nc2nccs2)n1C` (configuration not stated) the activity change was -5.02% (inactive).
With `OC(CN1C2=NCCCN2c2ccccc21)c1ccc(Br)cc1` (configuration not stated) the activity change was -80.8% (active).
`N=c1n(CCc2ccccc2)c2ccccc2n1Cc1ccccc1F` was tested, and the activity change was -48.9% (inactive).
For `COCCN(C(=O)COC(=O)Cc1cccc(OC)c1)c1c(N)n(Cc2ccccc2)c(=O)[nH]c1=O`, the activity change was 8.15% (inactive).
With `CCN(CC)C(=O)C1=C(C)N(Cc2ccc(C(C)(C)C)cc2)C(=O)C(CC(=O)NCc2cccc3ccccc23)C1` (configuration not stated) the activity change was -13.1% (inactive).
For `C=C(C)COc1ccc(-c2nc(N)ncc2-c2ccccc2OC)c(O)c1`, the activity change was -6.62% (inactive).
`CCc1nc2c(=O)[nH]cnc2o1` was tested, and the activity change was 2.34% (inactive).
In the case of `CC(C)Oc1ccc(CN2CCC(n3nccc3NC(=O)c3cccnc3)CC2)cc1`, the activity change was -80.6% (active).
`COCCCNC(=O)COc1cc(C)c(Cl)c(C)c1` was tested, and the activity change was 30.5% (inactive).
With `COc1ccc2[nH]c(C)c(CCN(Cc3cccs3)C(=S)Nc3ccccc3OC)c2c1` the activity change was -8.67% (inactive).
`Cc1noc(C)c1S(=O)(=O)N(C)C[C@H]1OCCCC[C@@H](C)Oc2ccc(NC(=O)CCCN(C)C)cc2C(=O)N([C@H](C)CO)C[C@@H]1C` was tested, and the activity change was 18.2% (inactive).
`O=C(COc1ccc2c3c(c(=O)oc2c1)CCCC3)NCC(O)c1ccccc1` (configuration not stated) was tested, and the activity change was 10.4% (inactive).
In the case of `O=C(COC(=O)c1ccc(S(=O)(=O)N2CCCCCC2)cc1)Nc1ccccc1C(F)(F)F`, the activity change was -2.65% (inactive).
`C=CCn1c(SCC(=O)NC23CC4CC(CC(C4)C2)C3)nc(O)cc1=O` was tested, and the activity change was 30.9% (inactive).
`COC(=O)c1cccc(NC(=O)CN2CCC(NC(=O)c3cc(OC)c(OC)c(OC)c3)CC2)c1` was tested, and the activity change was -11.4% (inactive).
`C/C=C(\C)C(=O)NCCN1C2=NC[C@H](Cc3ccc(O)cc3)N2C[C@@H]1Cc1ccc(OC)cc1` was tested, and the activity change was -104% (active).
With `Cc1nn(-c2ccccc2)c2c1C(=O)NC(=O)C(C)(C)C2` the activity change was -21.5% (inactive).
`CC(=O)c1ccccc1NC(=O)COC(=O)C1COc2ccccc2O1` (configuration not stated) was tested, and the activity change was -5.39% (inactive).
In the case of `O=C(Cc1cccs1)Nc1nnc(SCc2ccc(F)cc2)s1`, the activity change was 3.31% (inactive).
For `COc1ccc(SC[C@H](Cc2ccccc2)N2CCN(CCc3ccccc3)CCC2=O)cc1`, the activity change was -105% (active).
In the case of `CC(=O)Nc1ccc(CN2CCC(Oc3ccc(C(=O)N4CCCC4)cc3)CC2)cc1`, the activity change was 9.17% (inactive).
With `COc1cccc(NC(=O)CN(C)C(=O)c2cc(Cl)nc3ccccc23)c1` the activity change was 14.5% (inactive).
`COc1cccc(CC2(CO)CCCN(Cc3ccc(OC(F)F)cc3)C2)c1` (configuration not stated) was tested, and the activity change was -90.5% (active).
In the case of `COc1cc(NC(=O)c2cncc(-c3ccc(C#N)cc3)c2)cc(C(=O)Nc2cccc(C(F)(F)F)c2)c1`, the activity change was -82.3% (active).
`CC1C(=O)N(Cc2cn(CC3CCCCC3)nn2)CCS(=O)(=O)N1Cc1ccc(-c2cccc(N(C)C)c2)cc1` (configuration not stated) was tested, and the activity change was -6.27% (inactive).
In the case of `C[C@@H]1CN([C@@H](C)CO)S(=O)(=O)c2ccc(C#Cc3cccc(F)c3)cc2O[C@H]1CN(C)S(=O)(=O)c1cn(C)cn1`, the activity change was 7.52% (inactive).
With `O=C(Nc1ccc2c(c1)[C@@H]1C[C@@H](CC(=O)N3CCCCC3)O[C@@H](CO)[C@@H]1O2)NC1CCCCC1` the activity change was 7.85% (inactive).
`Cc1cccnc1NC(=O)CSc1nnc(COc2ccc(C(C)C)cc2)n1C` was tested, and the activity change was 13.2% (inactive).
In the case of `COc1ccc(Cl)cc1NC(=O)CN(C)C(=O)c1cn(-c2ccccc2)nc1-c1cccs1`, the activity change was -9.77% (inactive).
For `CCN(CC)C(=O)C1=C(C)N(Cc2ccc(OC)cc2)C(=O)C(CC(=O)NCCCCc2ccccc2)C1` (configuration not stated), the activity change was -3.76% (inactive).
For `C[C@H](CO)N1C[C@H](C)[C@@H](CN(C)S(=O)(=O)c2ccc(F)cc2)OCc2cnnn2CCCC1=O`, the activity change was -2.94% (inactive).
In the case of `Cc1ccc(C(=O)N/C(=C/C=C/c2ccccc2)C(=O)NCc2ccco2)cc1`, the activity change was -38.2% (inactive).
With `O=C1c2ccccc2-c2ccccc2NC1O` (configuration not stated) the activity change was 2.59% (inactive).
For `CN1OC[C@@H]2CN(C(=O)c3ccc(-c4ccccc4)cc3)[C@H](c3ccc(-c4cccc(F)c4)cc3)C[C@@H]21`, the activity change was -5.34% (inactive).
In the case of `Cc1ccc(C(c2nnnn2CS(=O)(=O)c2ccc(C)cc2)N2CCC(C(N)=O)CC2)cc1` (configuration not stated), the activity change was 1.37% (inactive).
`O=S(=O)(c1cccc(C(F)(F)F)c1)N1c2ccccc2-n2cccc2C1c1cccnc1` (configuration not stated) was tested, and the activity change was -17.4% (inactive).
`CCCS(=O)(=O)N1CCC(CCOc2ccccc2)(C(=O)OCC)CC1` was tested, and the activity change was -4.06% (inactive).
With `Cc1ccc(CN2CCC(n3nccc3NC(=O)CCCc3ccccc3)CC2)o1` the activity change was 3.89% (inactive).
In the case of `O=C(O)c1c(NC(=O)N2CCCC2)sc2c1CCCC2`, the activity change was -0.215% (inactive).
In the case of `C[C@H]1CN([C@@H](C)CO)C(=O)c2cc(Br)cnc2O[C@H]1CN(C)S(=O)(=O)c1cccs1`, the activity change was -4.3% (inactive).
`COc1ccc(CN2CCC(n3nccc3NC(=O)CCCc3ccccc3)CC2)cc1C` was tested, and the activity change was -86.2% (active).
In the case of `CC1CN(C(=O)CCC(=O)NCCCN2CCC(Cc3ccccc3)CC2)c2cc(Cl)ccc2O1` (configuration not stated), the activity change was -84.9% (active).
With `CCCc1nn2c(=O)cc(CSCC(=O)Nc3cccc(C)c3)nc2s1` the activity change was -91.5% (active).
For `CC1CCN(CC(O)COc2ccc(C(=O)c3ccccc3)cc2)CC1` (configuration not stated), the activity change was -6.71% (inactive).
In the case of `CCOc1ccc(NC(=O)CN(C)C(=O)c2cccc(S(=O)(=O)N3CCCC3)c2)cc1OCC`, the activity change was 0.537% (inactive).
`Nc1ccc2nc3c(=O)[nH]c(=S)[nH]c3nc2c1` was tested, and the activity change was -92.4% (active).
`COc1ccccc1NC(=O)C1=C(C)Nc2ncnn2C1c1ccc(C)o1` (configuration not stated) was tested, and the activity change was 0.24% (inactive).
In the case of `CN(C)/C=C(/C(=O)c1ccccc1)S(=O)(=O)c1ccc(Cl)cc1`, the activity change was 7.64% (inactive).
For `COc1cc(C(=O)NCCOC(=O)c2cccc(N(C)C)c2)cc(OC)c1OC`, the activity change was -77.8% (active).
For `Cc1cc2c(cc1C)N(Cc1ccccc1)C1=NCCCN12`, the activity change was -15.2% (inactive).
For `Cc1cccc(-n2cc(CN3CCN(C(=O)c4ncn[nH]4)CC3)c(-c3cccc(F)c3)n2)c1`, the activity change was 0.932% (inactive).
In the case of `Cc1ccc(S(=O)(=O)N2C[C@]3(O)C[C@@H]4C(=O)N(c5ccccc5)C(=O)[C@@H]4C[C@]3(OC(=O)NC3CC3)C2)cc1`, the activity change was -5.83% (inactive).
With `NS(=O)(=O)c1ccc(-c2ccc(/C=C3\SC(=O)NC3=O)o2)cc1` the activity change was 14.4% (inactive).
In the case of `CCN(C(=O)COC(=O)CCOc1cccc(C)c1)c1c(N)n(Cc2ccccc2)c(=O)[nH]c1=O`, the activity change was 11.4% (inactive).
For `C[C@H]1Cn2cnc(C(=O)N[C@H](C)c3ccccc3)c2C(=O)N1`, the activity change was -8.17% (inactive).
`CC(C)(C)C(=O)CN1C2=NCCN2c2ccccc21` was tested, and the activity change was 7.56% (inactive).
With `O=C(NC1CCCC1)c1cc(-c2ccccc2)on1` the activity change was 4.52% (inactive).
For `CC1=C(N2CCN(c3ncccn3)CC2)CCC1=O`, the activity change was -6.3% (inactive).
